In PubChem BioAssay (NCI):
Where “and” joins values, the source holds several entries; their conditions need not be identical. Equal values may be shown once. Compounds without any hit were thinned out: in the full panel of roughly 83,000, 20% have a hit.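 Values shown are percent growth following 48 h exposure of cells in 96-well plates to a single concentration of compound; below 10 was considered active.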 Calls of active or inactive are those of the source.

Tested on: SN12C renal
Experiment: NCI-60 one-dose screen, 48 h (100 = growth as untreated, 0 = no growth, -100 = all killed)
Settings: 4.75 µM
Protocol: Growth inhibition of the SN12C human tumor cell line is measured as a screen for anti-cancer activity. Cells are grown in 96 well plates and exposed to the test compound for 48 hours. Compounds are tested at a single concentration, which is 10^-5 M for most compounds. The reported endpoint is percent growth (GI% or GIPRCNT), where numbers from 0 - 100% represent growth inhibition, and numbers from -100% - 0 represent cell death. For example, a value of 40 represents 60% growth inhibition. A value of 0 means no net growth occurred over the course of the experiment. A value of -40 indicates 40% of cells at the beginning of the experiment died by the end of the experiment. A value of -100 means all cells are dead at the end of the experiment.
NCI-60 Human Tumor Cell Lines Screen was performed using the standard one-dose NCI protocol, which is described in more detail at https://dtp.cancer.gov/discovery_development/nci-60/default.htm.
Compounds with GIPRCNT values below 10 were considered active. Activity score was based on GIPRCNT using the following formula: […]
Score is 0 for GIPRCNT values of 100 or above, 50 for GIPRCNT values of 0, and 100 for GIPRCNT values of -100.

Question: With `CC(=O)OCC1OC([S-])C(OC(C)=O)C(OC(C)=O)C1OC(C)=O.[Au+].c1ccc(CN2[CH-]N(Cc3ccccc3)C(c3ccccc3)=C2c2ccccc2)cc1` as the molecule, how does the growth read?
Answer: -15.1% (active)

Same assay, conditions: 10 µM

Question: How did the growth turn out when `CC(=O)OCC1OC([S-])C(OC(C)=O)C(OC(C)=O)C1OC(C)=O.[Au+].c1ccc(CN2[CH-]N(Cc3ccccc3)C(c3ccccc3)=C2c2ccccc2)cc1` was run?
Answer: -49% (active)

Question: `O=C(O)CCCc1ccc(N(CCCl)CCCl)cc1` was tested. Which growth did it give?
Answer: 82.9% (inactive) and 86.8% (inactive)

Same assay, conditions: 10 µM unless noted

Question: How did the growth turn out when `C[C@]12CC[C@H]3[C@@H](C[C@@H]4SC(Nc5ccccc5)=N[C@@]45C/C(=N/O)CC[C@]35C)[C@@H]1CCC2=O` was run?
Answer: 84.7% (inactive)

Question: For `C[C@]12C[C@H](c3ccoc3)OC(=O)[C@H]1CC[C@@]1(C)[C@@H]2[C@H]2C=C[C@]1(O)C(=O)O2`, which growth is on record?
Answer: 97.6% (inactive)

Question: How did the growth turn out when `N#Cc1ccc(Cl)cc1` was run?
Answer: 107% (inactive)

Question: `CN(C)c1ccc(N)cc1` was tested. Which growth did it give?
Answer: 96.2% (inactive) and 64.7% (inactive)

Question: Which growth does the source give for `CCCCS(=O)(=O)Cl` here?
Answer: 104% (inactive)

Question: `N#CC(C#N)=C(C#N)C#N` was tested. Which growth did it give?
Answer: 110% (inactive)

Question: With `Oc1cc(N2CC2)c(O)cc1N1CC1` as the molecule, how does the growth read?
Answer: 12.7% (inactive)

Question: For `Cc1ccc(N2CCN(CCC#N)CC2)cc1`, which growth is on record?
Answer: 96% (inactive)

Question: For `CCCCOC(N)=O`, which growth is on record?
Answer: 103% (inactive)

Question: For `CCCCCCCCCCCCCCCCCCn1cc[n+](C)c1`, which growth is on record?
Answer: -52.5% (active) and -68.4% (active)

Question: For `COC(=O)C1=CCCN(C)C1`, which growth is on record?
Answer: 107% (inactive) and 105% (inactive)

Question: Which growth does the source give for `CCC(=O)C(CC(C)[N+](C)(C)C)(c1ccccc1)c1ccccc1` (stereo not given) here?
Answer: 98.2% (inactive)

Question: With `Oc1ccccc1C=NCCN=Cc1ccccc1O` as the molecule, how does the growth read?
Answer: 102% (inactive)

Question: Which growth does the source give for `C[N+]12CCC34C5=CC(=O)C(=O)C=C5[N+]5(C)C(=O)CC6OCC=C(C1)C(CC32)C6C45` (stereo not given) here?
Answer: 105% (inactive)

Question: For `CC(=O)c1cccc(S(=O)(=O)F)c1`, which growth is on record?
Answer: 104% (inactive)

Question: With `C=CC[PH+](c1ccccc1)c1ccccc1.C=CC[PH+](c1ccccc1)c1ccccc1.[Pt+2].[S-]c1nc2ccccc2[nH]1.[S-]c1nc2ccccc2[nH]1` as the molecule, how does the growth read?
Answer: -4.98% (active)

Question: `CCOP(=O)(OCC)C(=O)N(CC)CC` was tested. Which growth did it give?
Answer: 103% (inactive)

Question: `O=C(NC1=NCC[Se]1)c1ccccc1O` was tested. Which growth did it give?
Answer: 68.4% (inactive)

Question: With `O=c1[nH]c(=O)[nH]c(=O)[nH]1` as the molecule, how does the growth read?
Answer: 120% (inactive)

Question: Which growth does the source give for `C[C@]12CC[C@H]3[C@@H](CC=C4c5nc(N)sc5CC[C@@]43C)[C@@H]1CC[C@@H]2O` here?
Answer: 93.8% (inactive)

Question: For `C=CC[PH+](c1ccccc1)c1ccccc1.C=CC[PH+](c1ccccc1)c1ccccc1.[Pt+2].[S-]c1ncccn1.[S-]c1ncccn1`, which growth is on record?
Answer: 40.3% (inactive)

Question: For `CNC(=O)CCl`, which growth is on record?
Answer: 96.9% (inactive)

Question: For `CO[C@H]1[C@H](O[C@@H]2C[C@@H]3C/C=C/C(=O)O[C@@H](CO)C[C@H](O)[C@@H]4C[C@H](C)[C@H](C/C=C\C=C\[C@H](C)C[C@H](C2)O3)O4)O[C@@H](C)[C@H](O)[C@H]1O`, which growth is on record?
Answer: 62.6% (inactive)

Question: For `C[C@]12CC[C@H](O)C[C@@H]1CC[C@@H]1[C@@H]2CC[C@]2(C)OC(=O)CC[C@@H]12`, which growth is on record?
Answer: 96.8% (inactive)

Question: With `C/C(=N/OC(=O)N(C)C)c1ccc(Cl)c(Cl)c1` as the molecule, how does the growth read?
Answer: 95% (inactive)

Question: For `NC(=O)Oc1cc(OC(N)=O)cc(N(CCCl)CCCl)c1`, which growth is on record?
Answer: 37.5% (inactive)

Question: With `OCCNC1CCCCC1` as the molecule, how does the growth read?
Answer: 100% (inactive)

Question: For `O=[N+]([O-])c1cc(Cl)c(Cl)c([N+](=O)[O-])c1Cl`, which growth is on record?
Answer: 23.1% (inactive)

Question: Which growth does the source give for `CCN(CC)CCn1c(=O)n(C)c2ccccc21` here?
Answer: 108% (inactive)

Question: With `CN1CCN(c2ccc(Cl)cc2)CC1` as the molecule, how does the growth read?
Answer: 90.7% (inactive)

Question: With `CC(=O)OC1CC2(O)C(CCC3(C)C(c4ccc(=O)oc4)CCC32O)C2(C)CCC(OC3OC(CO)C(O)C(O)C3O)C=C12` (stereo not given) as the molecule, how does the growth read?
Answer: -6.05% (active)

Question: `CCCCCCCCCCCCCCCC[N+](C)(C)Cc1ccccc1` was tested. Which growth did it give?
Answer: 5.04% (active) and -76.7% (active)

Question: How did the growth turn out when `Nc1ccc2c(c1)Cc1cc(N)ccc1-2` was run?
Answer: 90.5% (inactive)

Question: For `N#CCC(=O)c1ccccc1`, which growth is on record?
Answer: 109% (inactive)

Question: `Clc1ccc(COC(Cn2ccnc2)c2ccc(Cl)cc2Cl)c(Cl)c1` (stereo not given) was tested. Which growth did it give?
Answer: 53.6% (inactive) and 73.9% (inactive)

Question: How did the growth turn out when `O=C1NC(=O)C(=Cc2ccccc2)C(=O)N1` was run?
Answer: 89.7% (inactive) and 102% (inactive)

Same assay, conditions: 75 µM

Question: `O=C(O)CCCc1ccc(N(CCCl)CCCl)cc1` was tested. Which growth did it give?
Answer: 41.2% (inactive)
